# An excerpt weighted towards active compounds, which were near 12% of everything screened.
# HP1b binding inh: HTS for Inhibitors of HP1-beta Chromodomain Interactions with Methylated Histone Tails; Chromobox protein homolog 1 (Homo sapiens), P83916; AlphaScreen HP1-beta / biotin-H3K9me3 peptide binding; Potency, µM (highest dose often 114 µM), inactives show at the highest dose activity change, negative = inhibition, hits mostly inhibitors; actives 0.56% (n = 390,000); AID 540317, 2011; note: nearly all actives have a fitted effect of over 70% in size
#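 AlphaScreen: HP1-beta (50 nM) preformed 30 min with biotin-H3(1-18)K9me3 peptide (50 nM) in PBS pH 7.4, 0.01% Tween-20. Compound added for 30 min at RT, then streptavidin donor/nickel chelate acceptor beads (10 ug/mL) for 30 min.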
# JMJD2A Tudor inh: qHTS Assay for Inhibitors of JMJD2A-Tudor Domain; actives 4.4% (n = 390,000); Lysine-specific demethylase 4A (Homo sapiens), O75164; AID 504339, 2011; Potency, µM (highest dose often 114 µM), for inactives: top-dose activity change, negative = inhibition, hits mostly inhibitors; AlphaScreen JMJD2A-Tudor / H3K4me3 peptide binding; note: % is set by controls: 0 for no effect and ±100 for the full control effect; nearly all actives have a fitted effect of over 50% in size
# BAZ2B inh: qHTS Assay for Inhibitors of BAZ2B; AlphaScreen BAZ2B-H3K14Ac peptide displacement; Potency, µM (doses to about 114 µM), for inactives: top-dose activity change, negative = inhibition, most hits filed as inhibitors; actives 4.4% (n = 360,000); AID 504333, 2011; note: % is set by controls: 0 for no effect and ±100 for the full control effect; nearly all actives have a fitted effect of over 60% in size
#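 Compounds, titrated to a top concentration of 110 uM, were incubated 30 min at room temperature with preformed BAZ2B/acetyl-K14 H3 peptide complex (50 nM each). Proximity signal was measured by AlphaScreen after 20 min with beads.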
# G9a block: qHTS Assay for Inhibitors of Histone Lysine Methyltransferase G9a; Potency, µM (top dose mostly 102 µM), inactives show at the top dose activity, negative = inhibition, usual class: inhibitors; actives 8.8% (n = 350,000); Histone-lysine N-methyltransferase EHMT2 (Homo sapiens), Q96KQ7; AID 504332, 2011; G9a H3K9 monomethylation, AlphaScreen, 2 h; note: % is set by controls: 0 for no effect and ±100 for the full control effect; nearly all actives have a fitted effect of over 75% in size
#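 Using a bead-based AlphaScreen, monomethylated H3K9 product from 2 h room-temperature reactions (G9a 20 nM, peptide 500 nM, SAM 20 uM) was detected with 0.5 ug/mL rabbit anti-H3K9me1 antibody.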
# L3MBTL1 block: qHTS Assay for the Inhibitors of L3MBTL1; AlphaScreen L3MBTL1–H3K9me1 peptide binding; Potency, µM (doses to about 57.1 µM), inactives show at the highest dose activity, negative = inhibition, usual class: inhibitors; actives 0.66% (n = 230,000); AID 485360, 2010; note: % is set by controls: 0 for no effect and ±100 for the full control effect; nearly all actives have a fitted effect of over 60% in size
#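 Read-out is AlphaScreen signal from streptavidin donor and nickel chelate acceptor beads (10 ug/mL final each) bridging L3MBTL1 (50 nM) and biotinylated K9-monomethylated H3(1-15) peptide (75 nM), after 30 min compound exposure at room temperature.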
# Sfp inh: qHTS Assay for Inhibitors of Bacillus subtilis Sfp phosphopantetheinyl transferase (PPTase) | 4'-phosphopantetheinyl transferase ffp (Bacillus subtilis), Q9F4F7 | Biochemical Sfp PPTase activity, qHTS | Potency, µM, for the others: largest response in the series, negative = inhibition, usual class: inhibitors | actives 3.5% (n = 310,000);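 note: the enzyme is Sfp with the accession as filed and its product quenches rhodamine fluorescence; 0% = enzyme reaction without inhibitor and -100% = no enzyme wells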
#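 After 15 min at room temperature with compound, 15 nM Sfp received 5 uM rhodamine-CoA plus 12.5 uM BHQ-2-ybbR (50 mM Hepes pH 7.6, 10 mM MgCl2). Rate came from the fluorescence difference over 30 min, ex 525/em 598 nm.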
# An asterisk follows results filed as active; u = inconclusive; x = no result shown; ! = not active in a repeat; [ ] = another dose, or the depositor's remark. Calls come from the whole dose curve; as a rule, active = well fitted curve in the direction sought with a large enough effect; inconclusive = small, poorly fitted or top-dose-only effect, or another doubt; inactive = no such curve, though single readings can be large; an effect the other way counts as inactive or inconclusive. Potency is the fitted concentration of half-maximal effect.
SMILES,HP1b binding inh,JMJD2A Tudor inh,BAZ2B inh,G9a block,L3MBTL1 block,Sfp inh
CCN1C/C(=C/c2ccc(N3CCOCC3)cc2)C(=O)/C(=C/c2ccc(N3CCOCC3)cc2)C1,-8.2%,-29.7%,u,39.8µM*,-8.9%,u
Cc1cc(C)c2[nH]c(=O)c(C(c3nnnn3CC3CCCO3)N3CCCC(C)C3)cc2c1 (stereo unspecified),-4.5%,-31.0%,-6.1%,17.8µM*,7.2%,22.4µM*
CC(OC(=O)c1cccc(-n2cnnn2)c1)C(=O)Nc1ccccc1F (stereo unspecified),17.0%,-5.5%,4.4%,50.1µM*,-5.8%,x
O=C(CSc1nc2c(cnn2-c2ccc(F)cc2)c(=O)[nH]1)N1CCOCC1,19.8%,-12.1%,8.5%,79.4µM*,10.8%,-1.0%
O=C(NC(=S)Nc1ccccc1N1CCCCC1)c1ccccc1,-24.1%,u,u,31.6µM*,-1.3%,23.1%
COc1ccc2[nH]cc(CCNc3ncnc4ccc(-c5ccc6c(c5)OCO6)cc34)c2c1,x,x,x,3.1%[0.501 µM],x,2.4%
OB(O)c1ccc(Br)cc1,25.4%,-5.7%,x,x,x,22.3%
CC(C(=O)Nc1ccc(N(C)C)cc1)N1C(=O)c2ccccc2S1(=O)=O (stereo unspecified),u,44.7µM*,u,14.1µM*,-5.0%,x
O=C(CSc1nc2ccc(NC(=O)C3CCCCC3)cc2s1)NCC1CCCO1 (stereo unspecified),43.5%,-27.6%,-0.8%,44.7µM*,5.5%,-0.1%
C=CCn1c(SCC(=O)c2ccc(O)c(O)c2)nnc1-c1cccc(OC)c1,13.6%,u,50.1µM*,-3.6%[0.501 µM],u,x
Cc1ccc(S(=O)(=O)N(CC(=O)c2ccc(Cl)cc2)C(=O)N2CCN(C)CC2)cc1,17.8%,-3.4%,-1.4%,u,13.2%,x
CCCN1CNc2c(c(=O)[nH]c(=S)n2CCc2ccc(Cl)c(Cl)c2)C1,37.2%,-4.1%,x,x,x,x
O=C(COc1cc(F)ccc1[N+](=O)[O-])Nc1cccc(S(=O)(=O)NC2=NCCC2)c1,21.3%,-3.0%,6.3%,3.16µM*,3.6%,x
Oc1ccc(N2CCN(C(c3ccccn3)c3nnnn3C3CCCC3)CC2)cc1 (stereo unspecified),u,25.1µM*,-11.5%,1.78µM*,-4.9%,17.8µM*
CC(=O)N1CCC2(CC1)C/C(=N\NC(=S)Nc1ccccc1F)c1cc(O)ccc1O2,u,u,-32.6%,15.8µM*,x,-25.9%
Nc1nc(SCC(=O)c2c(N)n(C3CC3)c(=O)[nH]c2=O)n[nH]1,29.4%,-6.2%,9.9%,11.2µM*,6.5%,x
O=C1C2C3C=CC(C4CC34)C2C(=O)N1/N=C/c1ccc(-c2ccc(Cl)cc2[N+](=O)[O-])o1 (stereo unspecified),u,u,u,35.5µM*,x,-27.1%
O=C1CC(NCc2ccc(F)cc2)C(=O)N1c1ccccc1 (stereo unspecified),41.4%,-10.6%,-15.2%,-47.6%,-0.5%,9.0%
O=[N+]([O-])c1ccc(N/N=C/c2sc(N3CCOCC3)nc2-c2ccccc2)c(S(=O)(=O)Nc2ccc(Cl)cc2)c1,u,u,11.2µM*,39.8µM*,-2.6%,-14.0%
COc1ccc(CCNC(=O)C(=O)c2cn(CC(=O)N3CCOCC3)c3ccccc23)cc1OC,23.0%,-3.0%,u,-3.9%,x,-1.6%
CC(C)OC(=O)CN1CCN(S(=O)(=O)c2cc(Cl)ccc2Cl)CC1,14.1%,-18.6%,13.6%,-26.2%[12.7 µM],x,4.2%
Cc1nc(C/C(=N\Nc2ccccc2)c2ccc(O)cc2O)cs1,u,50.1µM*,50.1µM*,4.47µM*,u,17.8µM*
O=C(Nc1nc(-c2cccs2)c(-c2ccccc2)s1)c1ccco1,23.5%,-23.5%,-10.9%,u,-15.2%,u
Cc1cc2oc(C(=O)N(Cc3ccc(N(C)C)cc3)CC3CCCO3)c(C)c2cc1C (stereo unspecified),u,12.6µM*!,14.1µM*,14.1µM*,x,u
Cc1cc(C(=O)CN2C(=O)C(=O)N(CC(C)C)C2=O)c(C)n1C1CC1,-9.7%,-22.9%,-27.6%,7.1%[12.7 µM],-2.3%,x
SMILES,HP1b binding inh,JMJD2A Tudor inh,BAZ2B inh,G9a block,L3MBTL1 block,Sfp inh
Cc1ccc(S(=O)(=O)NCCc2cn3ccsc3n2)c(C)c1,22.3%[57 µM],-6.5%,6.3%,1.6%[59 µM],x,x
Cc1ccc(NS(=O)(=O)c2ccc(OCC(=O)NCC3CCCO3)cc2)cc1 (stereo unspecified),-4.8%,50.1µM*,5.1%,6.0%,0.7%,1.8%
COc1ccccc1/C=C/C=N/n1c(-c2ccco2)n[nH]c1=S,-22.3%,28.2µM*,u,1.26µM*,-11.7%,u
COc1ccc(N(CC(=O)NCCc2ccccc2)C(=O)c2csnn2)cc1OC,33.4%,-28.8%,-8.8%,-2.6%,x,6.2%
CCCC(CCC)C(=O)Nc1cccc(-c2nc3cccnc3s2)c1,53.8%,-9.6%,-11.2%,-46.5%[59 µM],x,x
CCCOC(=O)c1cccc(Nc2nc(CCC)cc(=O)[nH]2)c1,31.0%,-10.1%,-8.7%,-45.6%[59 µM],x,x
CC(OC(=O)c1cccc(-n2cnnn2)c1)C(=O)Nc1ccc(N(C)C)cc1 (stereo unspecified),27.9%,-11.7%,-5.4%,7.08µM*,-4.4%,x
COC(=O)c1ccccc1NC(=S)NC(NC(=O)COc1ccccc1)C(Cl)(Cl)Cl (stereo unspecified),-20.4%,-25.3%,12.6%,2.24µM*,0.1%,3.9%
O=C(CCCCn1ccc(=O)[nH]c1=O)Nc1ccc(C(=O)O)c(O)c1,18.8%[57 µM],-3.4%,x,x,x,x
Cc1ccc(S(=O)(=O)NCc2ccccc2)cc1C(=O)N1CCN(S(=O)(=O)c2ccccc2)CC1,14.9%,-17.9%,8.0%,-24.4%,1.4%,x
CCOc1ccc(/C(O)=C2/C(=O)C(=O)N(CCN(CC)CC)C2c2ccco2)cc1 (stereo unspecified),25.8%,-27.5%,-5.2%,-9.6%[59 µM],13.3%,13.8%
CCN(CCO)c1nc(SC)nc2c1sc1nc(-c3ccco3)c3c(c12)CCC3,5.7%,-9.7%,50.1µM*,u,-23.8%,u
Cc1cc(C(=O)OCC(=O)c2ccc(Cl)c([N+](=O)[O-])c2)c2cccc(C)c2n1,-10.5%,22.4µM*,u,u,u,3.5%
COc1ccccc1/C=C/c1nc(C#N)c(NC2CCCCC2)o1,-0.1%,17.6%,-9.1%,-9.3%[59 µM],x,x
O=C(COC(=O)[C@@H]1CC(O)CN1S(=O)(=O)c1ccc2c(c1)OCCO2)Nc1cc(F)ccc1F (stereo partly specified),30.0%,-1.0%,x,x,-0.5%,x
CN(CC(=O)Nc1ccc(F)c(F)c1F)C(=O)C1=COCCO1,6.7%,-11.3%,-1.5%,-5.9%,x,7.6%
O=C(C1=C(O)C(=O)N(CCN2CCOCC2)C1c1cccnc1)c1cc2ccccc2o1 (stereo unspecified),33.0%,u,u,28.2µM*,7.2%,-1.7%
